Shown are actives, neighbours in structure and some others; about 3.6% of the full set was active somewhere.
JMJD2E inh: inhibitors of human JMJD2E histone demethylase. B2RXH2. JMJD2E catalytic domain, FDH-coupled NADH fluorescence (FDH is formaldehyde dehydrogenase). Potency, µM (series often up to 57.1 µM), without a hit: at the highest dose activity change, negative = inhibition, usual class: inhibitors. 1.6% of 230,000 active; active = well fitted inhibition curve with a large enough effect, not every such curve was filed as active; inconclusive = small, poorly fitted or top-dose-only effect, or another doubt; inactive = no such curve, though single readings can be large or run the other way;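 note: 0% = wells with enzyme and -100% = buffer wells without enzyme; nearly all actives have a fitted effect of over 50% in size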
Target sequence (B2RXH2 1-337 limits assumed): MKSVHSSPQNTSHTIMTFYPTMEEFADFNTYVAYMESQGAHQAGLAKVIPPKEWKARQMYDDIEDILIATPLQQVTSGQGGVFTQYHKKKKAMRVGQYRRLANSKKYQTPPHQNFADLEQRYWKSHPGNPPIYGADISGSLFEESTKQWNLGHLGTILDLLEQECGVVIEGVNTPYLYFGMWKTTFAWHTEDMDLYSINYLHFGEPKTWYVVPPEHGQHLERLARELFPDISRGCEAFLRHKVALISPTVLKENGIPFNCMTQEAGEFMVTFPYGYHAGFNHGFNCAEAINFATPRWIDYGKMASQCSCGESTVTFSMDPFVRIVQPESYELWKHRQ
GCN5L2 inh: blocks human GCN5L2 histone acetyltransferase. AID 504327. GCN5L2 HAT assay, ThioGlo1 CoA-SH fluorescence. Potency, µM (series often up to 58.9 µM), inactives show at the highest dose activity change, negative = inhibition, actives largely listed as inhibitors. 0.21% of 390,000 active; note: % is set by controls: 0 for no effect and ±100 for the full control effect
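Enzyme at 20nM final was mixed with library compounds for 15 min at room temperature. Peptide H3(1-25) at 75uM, acetyl-CoA at 70uM and ThioGlo1 at 50uM were then added. Plates were read immediately and after 20 min (Ex340nm/Em540nm).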
IMPase Li inh: IMPase inhibition in cells with lithium potentiation; AID 1457; Potency, µM (series often up to 59.4 µM), for the others: at the top dose activity, negative = IMPase inhibition, actives largely listed as inhibitors; CHO-M1 cells, IP1 TR-FRET (IP-One), carbachol + lithium; 0.35% of 210,000 active;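 note: IP1 builds up when IMPase is blocked and the TR-FRET signal falls; plate controls were basal vehicle for no effect and high inhibitor control for full effect; nearly all actives have a fitted effect of over 50% in size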
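Readout is a homogeneous TR-FRET IP1 immunoassay (Ex 320, Em 665 and 620), where raised cytosolic IP1 lowers signal. Cells were CHO-M1 treated 30 min at 37C with test compounds plus a little lithium; AC50 values came from Hill-equation fitting.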
NPSR antag: neuropeptide S receptor (human) antagonism, cAMP; Q6W5P4; CHO-NPSR cells, cAMP TR-FRET, antagonist mode; Potency, µM (titrated, usually from 38.3 µM), inactives show at the top dose activity change, negative = inhibition, actives largely listed as inhibitors; 1% of 220,000 active; AID 1461; note: % is set by controls: 0 for no effect and ±100 for the full control effect; nearly all actives have a fitted effect of over 50% in size
Target sequence (Q6W5P4 whole entry, looked up): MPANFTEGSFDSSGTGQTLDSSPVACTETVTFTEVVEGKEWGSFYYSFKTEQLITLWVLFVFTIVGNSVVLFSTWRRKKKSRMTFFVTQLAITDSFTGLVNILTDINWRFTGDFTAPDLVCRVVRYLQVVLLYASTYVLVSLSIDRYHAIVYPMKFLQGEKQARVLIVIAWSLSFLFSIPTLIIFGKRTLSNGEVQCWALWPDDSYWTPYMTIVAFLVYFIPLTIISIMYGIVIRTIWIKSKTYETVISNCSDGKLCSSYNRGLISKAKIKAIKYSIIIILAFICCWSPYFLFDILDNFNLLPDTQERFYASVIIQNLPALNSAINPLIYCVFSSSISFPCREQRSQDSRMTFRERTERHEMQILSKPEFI
Epigenetic derep: epigenetic control regulation, reporter derepression; Potency, µM (doses to about 53.9 µM), inactives show at the top dose GFP activation, hits mostly activators; murine LDR cells, GFP reporter derepression, 30 h; 0.2% of 280,000 active; note: % of control where 0% means no effect; nearly all actives have a fitted effect of over 60% in size
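In this reporter-derepression format, murine cells bearing a silenced integrated CMV-GFP locus incubate with test compound (30 h, 37 C), then are washed and imaged; fluorescent objects of 20–120 um count as induced cells.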
Sfp inh: blocks B. subtilis Sfp PPTase activity. Q9F4F7. Biochemical Sfp PPTase activity, qHTS. Potency, µM, for inactives: largest response in the series, negative = inhibition, most hits filed as inhibitors. 3.5% of 310,000 active. AID 1490;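 note: the enzyme is Sfp with the accession as filed and its product quenches rhodamine fluorescence; 0% = enzyme reaction without inhibitor and -100% = no enzyme wells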
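Step 1, compound plus 15 nM Sfp-PPTase, 15 min, room temperature. Step 2, add rhodamine-CoA (5 uM) and BHQ-2-YbbR (12.5 uM). Step 3, read 525/598 nm fluorescence at 0 and 30 min.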
Numbers without * were called inactive; ? = inconclusive; . = not tested or not shown; ! = a repeat was not active; [ ] = dose if it differs, or a comment. Unless noted, calls come from the whole dose curve; as a rule, active = well fitted curve in the direction sought with a large enough effect; inconclusive = small, poorly fitted or top-dose-only effect, or another doubt; inactive = no such curve, though single readings can be large; an effect the other way counts as inactive or inconclusive. Potency is the fitted concentration of half-maximal effect.

SMILES	JMJD2E inh	GCN5L2 inh	IMPase Li inh	NPSR antag	Epigenetic derep	Sfp inh
OC[C@@H](O)C(O)[C@H](O)[C@H](O)CO (stereo partly specified)	.	4%	.	.	.	12%
CC1=C(C(=O)Nc2ccccc2)C2(CCCCC2)C(C#N)=C(S)N1	-3%	-4%[0.501 µM]	5%[38.3 µM]	-18%[46.1 µM]	0%	32µM*
Oc1ccc(N=C/C=C/c2ccc(Br)cc2)cc1-c1nc2ccccc2s1	14µM*	-1%	14%	-3%	0%	-15%
COc1ccccc1N1CCN(Cc2c[nH]c3ccccc23)CC1	-4%	-23%	.	8%[7.67 µM]	1%	16%
COC(=O)c1ccc(C(=S)N2CCOCC2)cc1	3%	0%	-9%	-8%[46.1 µM]	-1%	22µM*
C[C@@H]1C(=O)O[C@@H]1[C@@H](C)CO[Si](c1ccccc1)(c1ccccc1)C(C)(C)C	.	.	.	.	.	21%
O=C(N/N=C/c1ccc(O)cc1O)/C(=C/c1ccccc1)CCO	16µM*	5%	5%	8%	1%	26%
O=C(O)CCc1ccc(-c2ccccc2)n1-c1ccc(C(=O)O)cc1	.	-3%	.	.	-1%	-5%
CCn1c2ccccc2c2cc(N)ccc21	?	9%	-1%[38.3 µM]	-5%[46.1 µM]	7%	-22%
CC(=O)c1cccc(NC2c3ncccc3C(=O)N2Cc2ccco2)c1 (stereo unspecified)	-14%	-5%	3%[38.3 µM]	-3%[46.1 µM]	-1%	79µM*
Cc1ccc(-n2ncc3c(N4CCCC4)ncnc32)c(C)c1	?	0%	11%[38.3 µM]	-26%[46.1 µM]	0%	?
CCc1nnc(N/N=C/c2c(C)[nH]c3ccccc23)n1N	6%	-2%	31%	-25%	0%	8.9µM*
C[C@H]1Cc2c(-c3ccccc3)nc3c(c2CO1)CN(C(=O)c1ccco1)CC3	-3%[11.4 µM]	.	3%	.	.	8%
Cc1cc(NC(=O)c2ccccc2)sc1C	-5%	.	-8%[38.3 µM]	-5%[46.1 µM]	-1%	50µM*
CC1(C)Cc2c(c(N3CCOCC3)nc3sc(C(N)=O)c(N)c23)CO1	?	-12%	.	-17%	4%	14µM*
COC(=O)[C@@]1(Cc2ccc(F)cc2)[C@@H]2[C@@H](CC(=O)[C@H]2CC(=O)C(=O)N(C)C)CN1C(=O)c1ccccc1	16µM*!	0%	2%	0%	1%	-4%
CCOC(=O)C1CCN(C(c2cc3ccc(C)cc3[nH]c2=O)c2nnnn2C2CCCCC2)CC1 (stereo unspecified)	?	-9%	?	?	-1%	35µM*
CN(C(=O)c1ccco1)c1ccccc1C(=O)O	.	0%	.	.	.	11%
CCCCC(=NCCc1c(C)[nH]c2ccccc12)C1=C(O)CC(c2ccccc2)CC1=O (stereo unspecified)	5%	-12%	9%	7.9µM*	-1%	18%
O=[N+]([O-])c1ccc(Nc2nc(Cl)nc(NCCO)n2)cc1	1%	0%	-8%	0%	2%	7%
CSc1nnc(N2C(=O)C(O)=C(C(=O)c3ccco3)C2c2cccc(Cl)c2)s1 (stereo unspecified)	.	-4%	.	.	.	6.3µM*
COC(=O)[C@H](CC(C)C)NC(=O)c1ccc(NC[C@@H](N)CS)cc1-c1cccc2ccccc12	.	-25%	.	.	.	?
CCCCCC(=O)NNC(=S)NC(=O)c1ccc([N+](=O)[O-])cc1	-27%	?	2%	5%	-1%	35µM*
COc1ccc(C)cc1NC(=O)c1oc2ccc(S(=O)(=O)N3CCC4(CC3)OCCO4)cc2c1C	.	-3%	.	.	1%	.
c1ccc(Cn2c(SCc3nc4ccccc4s3)nnc2-c2ccco2)cc1	-10%	-12%	24%[38.3 µM]	-13%[46.1 µM]	0%	20µM*
SMILES	JMJD2E inh	GCN5L2 inh	IMPase Li inh	NPSR antag	Epigenetic derep	Sfp inh
COC(=O)NC(CCc1ccccc1)C(C(=O)OC)C(=O)OC (stereo unspecified)	-3%	.	22%	.	?	-25%
CC[n+]1ccccc1/C=C/c1ccc(N(C)C)cc1	-13%	-18%	32%	-48%	16µM*	-5%
CC(=O)O[C@]1(C(C)=O)CC[C@H]2[C@@H]3C=C(Cl)C4=CC(=O)CC[C@]4(C)[C@H]3CC[C@@]21C	-12%	-11%	-5%	5µM*	2%	-11%
COc1ccccc1N1C(=O)CC(Sc2nccc(C)n2)C1=O (stereo unspecified)	7%	-4%	21%[38.3 µM]	0%[46.1 µM]	1%	-4%
OCc1ccc(-c2ccc(-c3ccc(CO)s3)o2)s1	.	?	-4%	.	2%	-26%
CC(N)(C(=O)O)c1cccc(CC(=O)O)c1 (stereo unspecified)	.	-2%	2%	.	0%	-22%
c1cnc2ccc3ncccc3c2c1	18µM*	-8%	.	7%	1%	11%
N/C(=N\OC(=O)COc1ccc2ccccc2c1Br)c1ccncc1	-9%	-11%	?	-29%	6%	45µM*
CC(=O)c1ccc(N2CCN(c3ccc(C(N)=O)cc3[N+](=O)[O-])CC2)cc1	-1%	-3%	13%	9%	-1%	-6%
COc1ccccc1N1CCN(C(=O)C2CCN(S(=O)(=O)c3cccs3)CC2)CC1	.	-7%	.	.	-1%	.
N#CCCn1c(=O)c(-c2ccccc2)nc2cnc(N3CCOCC3)nc21	.	14%	-13%	.	.	-5%
CC1CCC2C(=O)OC(CN=[N+]=[N-])CN2C1c1ccc(Br)cc1 (stereo unspecified)	.	.	.	.	1%[10.1 µM]	1%
O=C1/C(=N/n2cnnc2)c2ccccc2N1Cc1ccccc1	9%	23%	24%[38.3 µM]	?	2%	45µM*
O=C(CN1CCN(c2ccc(O)cc2)CC1)NC(c1ccccc1)c1ccccc1	-4%	3%	2%	-7%	-2%	10µM*
CC(C)=CC[C@@H](O)C1=CC(=O)c2c(O)ccc(O)c2C1=O	.	25µM*	98%	.	1%	50µM*
O=C(O)c1ccc2cc(-c3ccc(O)c(C45CC6CC(CC(C6)C4)C5)c3)ccc2c1	?	.	3%	.	2%	-9%
O=C(c1cccnc1)N1CCN(C(=O)c2ccccc2F)CC1	4%	0%	5%[38.3 µM]	-23%[46.1 µM]	15%	15%
COc1cccc(C(=O)N2CCN(Cc3cccc(F)c3)CC2)c1	?	0%	20%[38.3 µM]	-16%[46.1 µM]	1%	50µM*
O=c1c(=O)n(O)c2ccccc2n1O	?	-6%	-2%[38.3 µM]	12%[7.67 µM]	4%	79µM*
COC(CNC(=O)C1CCN(C(=O)c2cc3oc(C)cc3n2Cc2c(F)cccc2Cl)CC1)OC	?	-5%	-19%	8%	-1%	45µM*
Cc1ccc(SCC(=O)NCCc2ccc(F)cc2)cc1	.	-5%	.	.	.	14%
CCCC[n+]1c(C)sc2cc(OC)ccc21	0%	-13%	17%	-6%	-1%	6.3µM*

High-throughput results deposited in PubChem by National Center for Advancing Translational Sciences (NCATS).
